The panel holds about 83,000 compounds, 20% with a hit somewhere; the sample as a whole holds those more often.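 Activity criterion: percent growth below 10, measured after cells in 96-well plates were exposed to a single compound concentration for 48 hours.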 A number with no mark means an inactive call. Activity calls are given as the source filed them.

Our source for the growth values is PubChem BioAssay (NCI).

The subject of this test is HL-60(TB) leukemia. Description: NCI-60 one-dose screen, 48 h (100 = growth as untreated, 0 = no growth, -100 = all killed). The conditions noted are these: 10 µM unless noted.
For the compound `[2H]c1cc2c(c([2H])c1F)/C(=C/c1[nH]c(C)c(C(=O)NCCN(CC)CC)c1C)C(=O)N2`, the growth was 4.9% (active).
The same measure for `CC[C@H](C)C(=O)O[C@H]1CCC=C2C=C[C@H](C)[C@H](CC[C@@H]3CC=CC(=O)O3)[C@H]21`: -0.21% (active); for `Nc1nc(N)c2cc(CNc3ccc(Cl)c(Cl)c3)ccc2n1`: 1.98% (active).
The same measure for `COc1cc(C2C3=C(COC3=O)N(CCO)c3cc4c(cc32)CCC4)cc(OC)c1O` (stereo not given): -8.61% (active); for `CCCCCC(=O)c1ccc(OCCCN2CCN(C(=O)OCC)CC2)cc1`: 72.4%; for `CCCNC(=O)Oc1ccc(/C(=C(/C)Cc2ccc(OC)cc2)c2ccc(OCCN3CCCC3)cc2)cc1`: 51.9%.
As to `NS(=O)(=O)c1ccc(CCn2c(SCC(=O)N/N=C/c3ccccc3O)nc3ccccc3c2=O)cc1`, the growth was -25.5% (active).
In the case of `c1csc(-c2c3ccc(=[N+]4CCCCC4)cc-3oc3cc(N4CCCCC4)ccc23)c1`, the growth is -35.5% (active).
The same measure for `CC(C)OC(=O)[C@H](C)N[P@@](=O)(OC[C@@]1(C)O[C@@H](n2cc(F)c(N)nc2=O)C[C@@H]1O[P@](=O)(N[C@@H](C)C(=O)OC(C)C)Oc1ccccc1)Oc1ccccc1`: 95.5%.
Turning to `O=c1c2cc(F)ccc2sc2c(NCCO)nc3ccccc3c12`, the growth is 91.9%.
The value for `COc1ccc(C(=O)n2nc(-c3ccccc3)nc2N)cc1OC` was 80%; that for `C[C@@H](C[C@H](CCOCc1cccnc1)c1ccccc1)c1cc2ccccc2o1` was 98%; that for `C#C[C@@]1(O)[C@@H](CO)O[C@@H](n2cc(C(F)(F)F)c3c(N)ncnc32)[C@@H]1O` was -37.6% (active).
The same measure for `O=c1[nH]ccc2nc(N3CCC(O)CC3)nc(Nc3ccc(N4CCOCC4)cc3)c12`: 18.9%; for `O=C(CCCCNC(=O)c1cc(=O)c(O)co1)Nc1ccccc1`: 54.7%.
The same measure for `N=C(N)c1ccc(-c2ccc(-c3ccc(F)cc3)s2)s1`: -57.6% (active).
As to `Cc1cc(-c2nc3ccccc3s2)ccc1NC(=O)COc1ccc(Cl)cc1`, the growth was 99.1%.
As for `CC(C)(C)CC(C)(C)Nc1c(-c2c(O)c3ccccc3oc2=O)nc2c(Cl)cc(C(F)(F)F)cn12`, the growth is 90.9%.
The value for `CSC1SCC2C(=O)N(C)C(C(C)C)C(=O)OCC(NC(=O)c3cnc4ccccc4n3)C(=O)NC(C)C(=O)N(C)C1C(=O)N(C)C(C(C)C)C(=O)OCC(NC(=O)c1cnc3ccccc3n1)C(=O)NC(C)C(=O)N2C` (stereo not given) was -51.1% (active); that for `Clc1ccc(/C=N\N=C\c2ccc(Cl)c(Cl)c2)cc1Cl` was 135%; that for `N#Cc1c(N)nc(Cl)c(C#N)c1C(=O)c1ccccc1` was 6.29% (active).
For `CCn1cc(C(=O)O)c(=O)c2cc(F)c(N3CCNCC3)cc21`, the growth was 96.9%.
As to `COc1cc2nc(N3CCCC3)nc(NCc3ccccc3)c2cc1OC`, the growth was -47.8% (active).
With `CC(C)(C)OC(=O)CN1CCc2c(sc3ncnc(N4CCN(c5ccc(F)cc5)CC4)c23)C1`, the growth is 99.5%.
As to `CCCCCCCCCCCCS(=O)CC(C)O` (stereo not given), the growth was 99%.
The same measure for `CCSC1=CC(=O)c2ccccc2C1=O`: 50.9%; for `OCc1cnccc1NCCCOc1ccccc1`: 89.4%.
For the compound `CC1CCC(C)N(C)C1` (stereo not given), the growth is 96.2%.
The same measure for `Cc1cc2nc(CO)[nH]c2cc1C`: 89.7%; for `COc1ccc(/C=C/C(=O)c2ccc(NC(=O)CSc3nnc(-c4cc(-c5ccccc5)nc5ccccc45)n3-c3ccccc3)cc2)cc1`: 95.9%.
The value for `O=c1c2cc(F)ccc2sc2c(NCCCNCCO)nc3ccccc3c12` was 6.49% (active); that for `O=C(/C=C/c1cccc(Cl)c1)c1ccc(O)c(CN2CCN(c3cc4c(cc3F)c(=O)c(C(=O)O)cn4C3CC3)CC2)c1` was 27.3%; that for `Cc1cc(CO)c(O)c(CO)c1` was 80.5%.
The value for `C#CC#CC#CC#CC#CC#CC#CC#CC[C@H]1OC[C@H](COC(=O)O[C@@H](C(=O)O[C@H]2C[C@@]3(O)[C@@H](OC(=O)c4ccccc4)[C@@H]4[C@]5(OC(C)=O)CO[C@@H]5C[C@H](O)[C@@]4(C)C(=O)[C@H](OC(C)=O)C(=C2C)C3(C)C)[C@@H](NC(=O)c2ccccc2)c2ccccc2)O1` was 11.3%; that for `Clc1cc(Cl)cc(-c2cnc3nonc3n2)c1` was 10.9%.
For the compound `O=S(=O)(NCCNc1nccc(-c2c(-c3cccc(F)c3)nc3occn23)n1)c1ccc(Br)cc1`, the growth was 103%.
The value for `Nc1n[nH]c2ccc([C@@H]3Nc4cc5[nH]ncc5cc4[C@H]4C5CCC(C5)[C@@H]34)cc12` (stereo not given in full) was -8.95% (active); that for `c1ccc2c(-c3nc(-c4c[nH]c5ncccc45)cs3)c[nH]c2c1` was 88%.
`CCOc1ccc(/C=N/NC(=O)c2cccc3ccccc23)cc1OCC`: the growth was 100%.
The value for `CCC1(C2CCCC2)NC(=O)NC1=O` (stereo not given) was 90.9%.
